# RECQ1 helicase – inhibitors of human RECQ1 DNA helicase; actives 0.54% (n = 240,000); AID 2549; P46063; Potency, µM (top dose mostly 57.3 µM), usual class: inhibitors; RECQ1 DNA unwinding, red fluorescence kinetic read; also: nearly all actives have a fitted effect of over 30% in size
#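 RECQ1T1 50 nM; forked duplex (20 bp + 30-nt ss tails) 200 nM, ATP 2 mM final; pH 8.0, 2 mM MgCl2, 2.5 ug/ml poly(dI-dC); 15 min compound preincubation; discontinuous kinetic read over 2 h at RT.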
# PKM2 act – activators of human pyruvate kinase M2. P14618. purified PKM2, Kinase-Glo ATP luminescence, activation; response scale: 0% is enzyme alone, no compound. Potency, µM (titrated, usually from 57.5 µM), most hits filed as activators. actives 0.34% (n = 260,000). AID 1631; also: nearly all actives have a fitted effect of over 55% in size
#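 Purified hPK-M2 (>95%) run at intermediate activity with 0.1 mM ADP and 0.5 mM PEP in 50 mM imidazole pH 7.2, KCl, MgCl2; 1 h room temperature. ATP formed read by Kinase-Glo luminescence; normalized to uninhibited and no-enzyme controls.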
# APEX1 inh – APE1 (human) endonuclease inhibition. P27695. recombinant APE1, TAMRA/BHQ-2 abasic DNA cleavage fluorescence. Potency, µM (doses to about 65.8 µM), hits mostly inhibitors. actives 0.35% (n = 350,000); also: nearly all actives have a fitted effect of over 55% in size
#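 Measures dequenching upon AP-site incision of a 5'-TAMRA/3'-BHQ-2 THF-containing duplex, 50 nM; human APE1 0.75 nM after 15 min room-temperature exposure to compound; kinetic three-point read at one-minute spacing.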
# BLM helicase inh – blocks DNA unwinding by human BLM helicase; Potency, µM (titrated, usually from 56.1 µM), most hits filed as inhibitors; recombinant BLM DNA unwinding, fluorescence dequenching; actives 0.2% (n = 350,000); also: nearly all actives have a fitted effect of over 35% in size
# KDM4E inh – blocks human JMJD2E demethylase activity; B2RXH2; JMJD2E catalytic domain, FDH-coupled NADH fluorescence (FDH is formaldehyde dehydrogenase); Potency, µM (highest dose often 57.1 µM), actives largely listed as inhibitors; actives 1.6% (n = 230,000); active = well fitted inhibition curve with a large enough effect, not every such curve was filed as active; inconclusive = small, poorly fitted or top-dose-only effect, or another doubt; inactive = no such curve, though single readings can be large or run the other way; also: nearly all actives have a fitted effect of over 50% in size
# Target sequence (B2RXH2 1-337 limits assumed): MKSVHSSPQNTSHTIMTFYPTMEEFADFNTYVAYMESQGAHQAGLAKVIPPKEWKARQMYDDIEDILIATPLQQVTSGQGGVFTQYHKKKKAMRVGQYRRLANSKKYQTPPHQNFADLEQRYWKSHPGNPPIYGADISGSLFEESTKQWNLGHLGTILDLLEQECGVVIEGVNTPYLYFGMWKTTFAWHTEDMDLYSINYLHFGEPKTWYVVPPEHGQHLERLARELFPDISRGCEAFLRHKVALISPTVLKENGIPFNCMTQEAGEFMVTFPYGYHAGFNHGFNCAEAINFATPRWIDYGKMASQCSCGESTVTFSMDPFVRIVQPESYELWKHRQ
# Numbers stand for hits; – = inactive; ? = inconclusive; · = not tested or not shown; ! = repeats disagree; [ ] = dose if it differs, or a comment. The full list was thinned out, with hits kept by preference. Unless noted, calls follow the shape of the dose curve; as a rule, active = well fitted curve in the direction sought with a large enough effect; inconclusive = small, poorly fitted or top-dose-only effect, or another doubt; inactive = no such curve, though single readings can be large; an effect the other way counts as inactive or inconclusive.
SMILES,RECQ1 helicase,PKM2 act,APEX1 inh,BLM helicase inh,KDM4E inh
O=C(CNC1CCCCCC1)Nc1ccc(N2CCCC2)cc1,–,–,–,–,–
C[C@@](N)(Cc1ccc(O)cc1)C(=O)O,–,·,–,–,–
CC(CCc1ccc(O)cc1)NCCc1ccc(O)c(O)c1 (stereo not drawn),–,·,–,–,?
CN(C)c1ccc(C(=C2C=CC(=[N+](C)C)C=C2)c2ccccc2)cc1,?,·,–,–,·
CCO[C@H]1OC(C(=O)N2CCN(Cc3ccc4c(c3)OCO4)CC2)=C[C@@H](c2cn(C(C)=O)c3ccccc23)[C@@H]1CCCO,35.5µM,–,–,–,–
O=c1oc2ccccc2nc1/C=C(O)/C=C\c1ccccc1,–,–,–,–,20µM
O=C(Cn1cc[n+](CC(=O)c2ccc(Cl)cc2Cl)c1)c1ccc(Cl)cc1Cl,–,–,–,–,–
Cc1ccc(C)c(S(=O)(=O)N2CCN(Cc3ccc(O)c4ncccc34)CC2)c1,–,–,–,–,3.5µM
Cc1cccc(NC(=O)CN2C(=O)N/C(=C/c3cc(C)n(C)c3C)C2=O)c1,–,·,–,–,32µM
Cc1cccc(NC(=O)CN2C(=O)N/C(=C/c3cc(C)n(-c4ccncc4)c3C)C2=O)c1,–,–,–,–,–
Oc1ccc(/C=N/Nc2ncnc3c2ncn3Cc2ccccc2)cc1O,–,–,?,–,10µM
Cn1c(=O)oc2cc(S(=O)(=O)Nc3ccccc3)ccc21,–,2.5µM,–,–,–
O=C(/C=C/c1ccc(O)c(O)c1)c1ccc(S(=O)(=O)N2CCCCCC2)cc1,–,–,?,–,28.2µM
Cc1ccc(CN(CC2CCCO2)C(=O)CN2C(=O)C(C(C)C)Oc3ccccc32)o1 (stereo not drawn),–,32µM,–,–,–
COc1ccc(C2Nc3ccccc3C(=O)N2Cc2ccccc2)cc1COc1ccccn1 (stereo not drawn),–,–,–,–,?
CN1C(=O)/C(=C\C=C2/CCCN2C)N(C)C1=S,–,–,–,–,–
Cc1cc(/C=C2/NC(=O)N(c3ccccc3)C2=O)c(C)n1-c1cccnc1,–,–,–,–,20µM
O=C(NC(=S)NNC(=O)c1ccc(Cl)cc1Cl)c1cccnc1,–,–,–,–,–
CCN1/C(=C/C=C/C=C/c2sc3ccccc3[n+]2CC)Sc2ccccc21,?,–,?,?,22.4µM
Cc1cccc(NC(=O)CN2C(=O)N/C(=C/c3cc(C)n(-c4cccnc4)c3C)C2=O)c1,–,–,–,–,18µM
COC(=O)c1cc2ccccc2oc1=O,–,–,–,–,?
COc1ccc(C(=O)NC(=S)NNC(=O)c2ccco2)cc1,·,–,–,–,·
O=C(NC(=S)NNC(=O)c1ccccc1O)c1ccco1,–,–,–,–,7.1µM
COc1cc([C@@H]2CC(=O)c3c(O)cc(O)cc3O2)ccc1O,–,·,–,–,·
CC(Sc1nc(N)c2c3c(sc2n1)CSC(C)(C)C3)C(=O)Nc1ccccc1 (stereo not drawn),?,7.08µM,–,–,–
CCN1C(=O)/C(=C/C=C2/CCCN2C)OC1=S,–,–,–,–,11µM
Cc1ccc(C)n1-c1cccc(C(=O)O)c1,?,–,1.78µM,?,?
O=C(OC[C@H]1O[C@](O)(COC(=O)c2cccnc2)[C@@H](OC(=O)c2cccnc2)[C@@H]1OC(=O)c1cccnc1)c1cccnc1,·,·,–,·,·
Oc1ccc(CN2CCN(c3ccccc3)CC2)c2cccnc12,–,–,–,–,18µM

# Screening results deposited in PubChem BioAssay by National Center for Advancing Translational Sciences (NCATS).
